Measurements as given in the supplement of paper PMC8728848.
The sample as a whole holds a higher share of the strongest signals than the screen did.

Experiments:
Experiment in all cases: glycan array binding signal (z-score within array); higher = stronger binding
Settings in all cases: glycan notation: IUPAC condensed, linker removed
GalNAc(b1-3)Gal = target: GalNAc(b1-3)Gal
Outline: (§1)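 The binding signal is a Z-score computed within each array. Data were drawn from 3228 arrays in the Consortium for Functional Glycomics database, restricted to those with a known protein sequence. Scores were averaged over arrays of the same protein sequence at different concentrations or buffers, and over linkers, and negative values can be taken as non-binding.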

GalNAc(b1-3)GalNAc = target: GalNAc(b1-3)GalNAc
Outline: as §1

GalNAc(b1-4)GlcNAc = target: GalNAc(b1-4)GlcNAc
Outline: as §1

[1] = target: GlcNAc(a1-4)Gal(b1-4)GlcNAc(b1-3)Gal(b1-4)Glc
Outline: as §1

[2] = target: GlcNAc(a1-4)Gal(b1-4)GlcNAc(b1-3)Gal(b1-4)GlcNAc(b1-3)Gal(b1-4)GlcNAc
Outline: as §1

[3] = target: GlcNAc(b1-2)Man(a1-3)[GlcNAc(b1-2)Man(a1-6)]Man(b1-4)GlcNAc(b1-4)GlcNAc
Outline: as §1

[4] = target: GlcNAc(b1-2)[GlcNAc(b1-6)]Man(a1-6)[GlcNAc(b1-4)][GlcNAc(b1-2)Man(a1-3)]Man(b1-4)GlcNAc(b1-4)GlcNAc
Outline: as §1

[5] = target: GlcNAc(b1-3)Gal(b1-4)GlcNAc
Outline: as §1

[6] = target: GlcNAc(b1-3)Gal(b1-4)GlcNAc(b1-3)Gal(b1-4)GlcNAc(b1-3)Gal(b1-4)GlcNAc(b1-2)[GlcNAc(b1-3)Gal(b1-4)GlcNAc(b1-3)Gal(b1-4)GlcNAc(b1-3)Gal(b1-4)GlcNAc(b1-6)]Man(a1-6)[GlcNAc(b1-3)Gal(b1-4)GlcNAc(b1-3)Gal(b1-4)GlcNAc(b1-3)Gal(b1-4)GlcNAc(b1-2)Man(a1-3)]Man(b1-4)GlcNAc(b1-4)[Fuc(a1-6)]GlcNAc
Outline: as §1

GlcNAc(b1-6)GalNAc = target: GlcNAc(b1-6)GalNAc
Outline: as §1

[7] = target: Kdn(a2-3)Gal(b1-4)[Fuc(a1-3)]GlcNAc
Outline: as §1

[8] = target: Neu5Ac(a2-3)Gal(b1-3)GalNAc
Outline: as §1

[9] = target: Neu5Ac(a2-3)Gal(b1-3)GlcNAc(b1-2)Man(a1-3)[GlcNAc(b1-4)][Neu5Ac(a2-3)Gal(b1-3)GlcNAc(b1-2)Man(a1-6)]Man(b1-4)GlcNAc(b1-4)GlcNAc
Outline: as §1

[10] = target: Neu5Ac(a2-3)Gal(b1-3)GlcNAc(b1-3)Gal(b1-4)GlcNAc
Outline: as §1

[11] = target: Neu5Ac(a2-3)Gal(b1-3)[Fuc(a1-4)]GlcNAc(b1-3)Gal(b1-3)[Fuc(a1-4)]GlcNAc
Outline: as §1

[12] = target: Neu5Ac(a2-3)Gal(b1-4)GlcNAc(b1-2)Man
Outline: as §1

[13] = target: Neu5Ac(a2-3)Gal(b1-4)GlcNAc(b1-2)Man(a1-3)[Neu5Ac(a2-6)Gal(b1-4)GlcNAc(b1-2)Man(a1-6)]Man(b1-4)GlcNAc(b1-4)GlcNAc
Outline: as §1

[14] = target: Neu5Ac(a2-3)Gal(b1-4)GlcNAc(b1-3)Gal(b1-4)GlcNAc(b1-3)Gal(b1-4)GlcNAc
Outline: as §1

[15] = target: Neu5Ac(a2-3)Gal(b1-4)[Fuc(a1-3)]GlcNAc(b1-3)Gal(b1-4)GlcNAc
Outline: as §1

[16] = target: Neu5Ac(a2-3)Gal(b1-4)[Fuc(a1-3)]GlcNAc(b1-3)Gal(b1-4)[Fuc(a1-3)]GlcNAc(b1-3)Gal(b1-4)[Fuc(a1-3)]GlcNAc
Outline: as §1

[17] = target: Neu5Ac(a2-3)[GalNAc(b1-4)]Gal(b1-4)GlcNAc(b1-3)GalNAc
Outline: as §1

[18] = target: Neu5Ac(a2-6)Gal(b1-4)GlcNAc(b1-2)Man(a1-3)[Neu5Ac(a2-6)Gal(b1-4)GlcNAc(b1-2)Man(a1-6)]Man(b1-4)GlcNAc(b1-4)GlcNAc
Outline: as §1

[19] = target: Neu5Ac(a2-6)Gal(b1-4)GlcNAc(b1-2)Man(a1-6)[GlcNAc(b1-2)Man(a1-3)]Man(b1-4)GlcNAc(b1-4)GlcNAc
Outline: as §1

[20] = target: Neu5Ac(a2-6)Gal(b1-4)GlcNAc(b1-3)Gal(b1-4)GlcNAc(b1-3)Gal(b1-4)GlcNAc(b1-2)Man(a1-3)[Neu5Ac(a2-6)Gal(b1-4)GlcNAc(b1-3)Gal(b1-4)GlcNAc(b1-3)Gal(b1-4)GlcNAc(b1-2)Man(a1-6)]GalNAc
Outline: as §1

[21] = target: Neu5Ac(a2-6)Gal(b1-4)GlcNAc(b1-6)[Gal(b1-3)]GalNAc
Outline: as §1

[22] = target: Neu5Ac(a2-8)Neu5Ac(a2-3)Gal(b1-3)GalNAc(b1-4)[Neu5Ac(a2-8)Neu5Ac(a2-3)]Gal(b1-4)Glc
Outline: as §1

[23] = target: Neu5Ac(a2-8)Neu5Ac(a2-3)[Gal(b1-3)GalNAc(b1-4)]Gal(b1-4)Glc
Outline: as §1

Neu5Ac(b2-6)GalNAc = target: Neu5Ac(b2-6)GalNAc
Outline: as §1

[24] = target: Neu5Gc(a2-8)Neu5Gc(a2-6)Gal(b1-4)GlcNAc
Outline: as §1

B1: FimD (Bordetella pertussis) (protein)
chain: MPARVISFCGAALAVWAGLAVQPAMAVDPPVDCGRALGLHFWSSASLISDQTPDGTLIGKPVVGRSLLSKSCKVPDDIKEDLSDNHDGEPVDIVLELGSNYKIRPQSYGHPGIVVDLPFGSTEETGIAIYIDFGSSPMQKVGERQWLYPQKGEVLFDVLTINGDNAEVRYQAIKVGPLKRPRKLVLSQFPNLFTYKWVFMRGTSQERVLAQGTIDTDVATSTIDLKTCRYTSQTVSLPIIQRSALTGVGTTLGMTDFQMPFWCYGWPKVSVYMSATKTQTGVDGVALPATGQAAGMASGVGVQLINGKTQQPVKLGLQGKIALPEAQQTESATFSLPMKAQYYQTSTSTSAGKLSVTYAVTLNYD
- glycan array binding signal (z-score) (GalNAc(b1-3)Gal): 0.008
- glycan array binding signal (z-score) (GalNAc(b1-3)GalNAc): -0.207
- glycan array binding signal (z-score) (GalNAc(b1-4)GlcNAc): 1.38
- glycan array binding signal (z-score) [1]: 1.99
- glycan array binding signal (z-score) [2]: -0.238
- glycan array binding signal (z-score) [3]: 0.004
- glycan array binding signal (z-score) [4]: -0.119
- glycan array binding signal (z-score) [5]: -0.296
- glycan array binding signal (z-score) [6]: 1.29
- glycan array binding signal (z-score) (GlcNAc(b1-6)GalNAc): -0.117
- glycan array binding signal (z-score) [7]: -0.279
- glycan array binding signal (z-score) [8]: 0.041
- glycan array binding signal (z-score) [9]: -0.459
- glycan array binding signal (z-score) [10]: -0.268
- glycan array binding signal (z-score) [11]: -0.191
- glycan array binding signal (z-score) [12]: 1.16
- glycan array binding signal (z-score) [13]: -0.107
- glycan array binding signal (z-score) [14]: 0.504
- glycan array binding signal (z-score) [15]: 0.96
- glycan array binding signal (z-score) [16]: -0.135
- glycan array binding signal (z-score) [17]: 0.943
- glycan array binding signal (z-score) [18]: 0.115
- glycan array binding signal (z-score) [19]: -0.065
- glycan array binding signal (z-score) [20]: 1.34
- glycan array binding signal (z-score) [21]: -0.022
- glycan array binding signal (z-score) [22]: 1.36
- glycan array binding signal (z-score) [23]: -0.095
- glycan array binding signal (z-score) (Neu5Ac(b2-6)GalNAc): -0.348
- glycan array binding signal (z-score) [24]: -0.611
